GCN5L2 inh: inhibitors of human GCN5L2 histone acetyltransferase. 390,000 compounds, 0.21% hits. Potency, µM (highest dose often 58.9 µM), for the others: at the highest dose activity change, negative = inhibition, usual class: inhibitors. GCN5L2 HAT assay, ThioGlo1 CoA-SH fluorescence
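Free CoA generated was detected with ThioGlo1 (50uM) fluorescence at Ex340nm/Em540nm, read immediately and after 20 min at room temperature. Enzyme, 20 nM in HEPES pH 7.5 buffer, saw compounds 15 min before adding 75uM H3(1-25) peptide and 70uM acetyl-CoA.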
BLM inh: Bloom syndrome helicase (human) inhibition. P54132. recombinant BLM DNA unwinding, fluorescence dequenching. Potency, µM (titrated, usually from 56.1 µM), for the others: at the highest dose activity change, negative = inhibition, hits mostly inhibitors. 350,000 compounds, 0.2% hits. AID 2528;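 further: plate controls were vehicle for no effect and no enzyme for full effect; nearly all actives have a fitted effect of over 35% in size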
RECQ1 inh: RECQ1 (human) helicase inhibition; RECQ1 DNA unwinding, red fluorescence kinetic read; Potency, µM (top dose mostly 57.3 µM), without a hit: at the highest dose activity, negative = inhibition, usual class: inhibitors; 240,000 compounds, 0.54% hits;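 further: plate controls were vehicle for no effect and no enzyme for full effect; nearly all actives have a fitted effect of over 30% in size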
Target sequence (P46063 whole entry, looked up): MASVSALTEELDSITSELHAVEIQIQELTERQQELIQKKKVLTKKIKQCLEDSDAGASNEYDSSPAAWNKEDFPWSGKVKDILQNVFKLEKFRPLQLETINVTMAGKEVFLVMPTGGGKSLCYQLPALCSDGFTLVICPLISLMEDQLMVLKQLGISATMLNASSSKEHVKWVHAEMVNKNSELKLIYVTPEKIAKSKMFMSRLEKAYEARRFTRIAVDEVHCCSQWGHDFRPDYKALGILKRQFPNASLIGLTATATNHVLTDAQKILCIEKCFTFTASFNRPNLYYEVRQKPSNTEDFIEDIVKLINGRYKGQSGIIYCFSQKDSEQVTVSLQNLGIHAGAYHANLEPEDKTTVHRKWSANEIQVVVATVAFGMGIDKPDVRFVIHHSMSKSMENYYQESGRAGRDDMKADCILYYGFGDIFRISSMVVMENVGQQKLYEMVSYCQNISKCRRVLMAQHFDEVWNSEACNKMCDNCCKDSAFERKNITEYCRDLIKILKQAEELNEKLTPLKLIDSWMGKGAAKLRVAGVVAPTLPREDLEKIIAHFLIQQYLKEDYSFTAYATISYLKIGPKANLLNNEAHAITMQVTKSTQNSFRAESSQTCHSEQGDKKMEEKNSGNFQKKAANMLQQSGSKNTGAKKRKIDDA
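50 nM RECQ1T1 preincubated 15 min with compound in Tris pH 8.0 buffer with MgCl2, DTT, Tween-20 and 2.5 ug/ml poly(dI-dC); started with 200 nM TAMRA/BHQ-2 forked duplex and 2 mM ATP. Unwinding read as fluorescence (525/598 nm), two reads 2 h apart.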
JMJD2E inh: blocks human JMJD2E demethylase activity; B2RXH2; JMJD2E catalytic domain, FDH-coupled NADH fluorescence (FDH is formaldehyde dehydrogenase); Potency, µM (highest dose often 57.1 µM), inactives show at the highest dose activity change, negative = inhibition, most hits filed as inhibitors; AID 2147; 230,000 compounds, 1.6% hits; active means well fitted inhibition curve with a large enough effect, not every such curve was filed as active; inconclusive means small, poorly fitted or top-dose-only effect, or another doubt; inactive means no such curve, though single readings can be large or run the other way;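 further: 0% = wells with enzyme and -100% = buffer wells without enzyme; nearly all actives have a fitted effect of over 50% in size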
APE1 inh: APE1 (human) endonuclease inhibition | recombinant APE1, TAMRA/BHQ-2 abasic DNA cleavage fluorescence | Potency, µM (titrated, usually from 65.8 µM), for the others: at the top dose activity change, negative = inhibition, usual class: inhibitors | 350,000 compounds, 0.35% hits | P27695;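 further: plate controls were vehicle for no effect and reference inhibitor for full effect; nearly all actives have a fitted effect of over 55% in size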
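0.75 nM APE1 + cpd, 15 min RT; start w/ 50 nM TAMRA/BHQ-2 THF-abasic dsDNA; kinetic fluor 525/598 nm ×3 reads @60 s; Δ(read3−read1); normalized to DMSO and NSC13755 control wells.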
L3MBTL1 inh: blocks human L3MBTL1 | AID 485360 | 230,000 compounds, 0.66% hits | Potency, µM (titrated, usually from 57.1 µM), for the others: at the highest dose activity, negative = inhibition, hits mostly inhibitors | Q9Y468 | AlphaScreen L3MBTL1–H3K9me1 peptide binding; further: nearly all actives have a fitted effect of over 60% in size
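Displacement of a biotinylated histone H3(1-15) peptide monomethylated at Lys9 (75 nM) from L3MBTL1 (50 nM) was measured by AlphaScreen after a 30 min room-temperature compound incubation; cefsulodin titration served as intraplate control.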
Numbers without * were called inactive; i = inactive; ? = inconclusive; . = no result given; ! = a repeat was not active; [ ] = remark or other dose. Only a selection was taken, and hits are over-represented in it overall. Unless noted, the call rests on the fitted dose curve; in most records, active means well fitted curve in the direction sought with a large enough effect; inconclusive means small, poorly fitted or top-dose-only effect, or another doubt; inactive means no such curve, though single readings can be large; an effect the other way counts as inactive or inconclusive. Unless noted, on the % scale 0 is the no-effect control and ±100 the full control effect; potency means the concentration at half of the fitted maximal effect.

SMILES | GCN5L2 inh | BLM inh | RECQ1 inh | JMJD2E inh | APE1 inh | L3MBTL1 inh
CCC(=O)NC(c1ccc(C)cc1)c1ccc2cccnc2c1O (centres undefined) | -5.5% | 0.6% | . | . | -11.2% | ?
Cc1cc(-c2ccc(N=Nc3cc(S(=O)(=O)O)c4ccccc4c3N)c(C)c2)ccc1N=Nc1cc(S(=O)(=O)O)c2ccccc2c1N | . | . | 12.6µM* | . | 25.1µM* | .
Cc1ccc(C(C(=O)NCc2ccco2)N(CCc2ccccc2)C(=O)Cn2nnc3ccccc32)o1 (centres undefined) | -2.3% | -6.5% | -1.5% | 6.8% | -1.8% | -5.0%
CCCNC(=O)Cn1sc2nc(C)cc(C)c2c1=O | 28.2µM* | -1.6% | 0.0% | ? | 1.5% | .
COc1cc(OC)cc(C(=O)Nc2nc(-c3nnn(-c4ccc(F)c(Cl)c4)c3C)ns2)c1 | 13.4% | -10.6% | . | . | . | .
Oc1ccc(NCc2ccc(OCc3ccccc3)cc2)cc1 | -10.3% | ? | . | . | -5.2% | .
COc1cccc(/C=N/NC(=S)Nc2cccc(C(=O)O)c2)c1O | -16.2% | -1.4% | -3.5% | 28.2µM* | -3.2% | .
S=C(Nc1cccnc1)Nc1cccc2cnccc12 | -0.7% | -16.5% | 4.2% | 14.1µM* | -5.2% | -7.9%
C/C(CCN1CCCc2nc(C)c(C)cc21)=N\O[C@@H](C)c1cn([C@@H]2COC[C@@H]2O)nn1 | . | 3.4%[12.4 µM] | 7.2%[11.5 µM] | . | 22.8%[12.4 µM] | .
O=C(CN1C(=O)S/C(=C/C=C/c2ccccc2)C1=O)Nc1ccc(C(=O)O)cc1 | -19.0% | -13.3% | i | ? | 4.4% | .
CCOc1cc(CNc2ccc(N(C)C)cc2)cc(Br)c1OCC(=O)NC(C)(C)C | -1.6% | -21.0% | -14.9% | ? | -8.9% | ?
CC(C)(C)n1ncc2c(=O)n(Cc3ccccc3SC(F)(F)F)cnc21 | . | . | . | . | -5.0% | .
Cc1ccc(NC2=C([N+](=O)[O-])CS(=O)(=O)C2)cc1 | -8.7%[0.501 µM] | -0.8% | -4.8% | 2.4% | -3.7% | .
Oc1ccc(/C=N/N2CCCCC2)c(O)c1O | 1.2% | -9.0% | . | . | -38.8% | .
O=C(NC1CCCCC1)C(c1cccnc1)N(C(=O)c1csnn1)c1ccccc1F (centres undefined) | 0.6% | 1.1% | . | . | 22.6% | .
COc1cc(C=O)ccc1O | -12.3% | 0.7% | -7.4% | 3.4% | -1.0% | .
O=C(CSc1ncn[nH]1)c1ccc2c(c1)OCCO2 | -11.1% | 0.3% | -0.4% | ? | 19.8% | 1.5%[11.4 µM]
CCN(CC)c1ccc(/C=N/Nc2nc3ccccc3[nH]2)c(O)c1 | -3.7% | -20.6% | -6.5% | 15.8µM* | -1.9% | .
N[C@H](C(=O)N[C@@H]1C(=O)N2C(C(=O)O)=C(Cl)CS[C@@H]12)c1ccccc1 | -21.9%[21.4 µM] | 5.8%[21.4 µM] | -0.2%[25.9 µM] | 14.1µM*! | -3.6%[21 µM] | .
CCc1nnc(NC(=O)C(=O)NCCOC(=O)c2ccccc2Cl)s1 | 3.16µM* | 3.9% | -2.0% | -5.6% | -5.0% | 30.6%
CNS(=O)(=O)c1cccc(C(=O)OCc2cc(=O)n3cc(Br)ccc3n2)c1 | -4.4% | -9.4% | -2.1% | 7.6% | 3.4% | -5.5%
O=C(O)c1ccccn1 | -6.5% | -10.5% | . | . | -9.8% | 14.1µM*
CCCCCCCCCCCCCCCCCCc1ccc(C(=O)/C=C\C(=O)O)cc1 | 2.82µM* | -7.9% | 2.5% | 4.8% | ? | .
COc1ccc(CN2CCC(N(CCc3ccccc3)Cc3ccccc3)CC2)c(OC)c1 | -5.6% | 4.8% | -9.5% | 28.2µM* | 9.6% | .
C=CCSc1nnc(-c2cccc3ccccc23)o1 | -2.4% | . | . | . | 1.5% | 7.94µM*
SMILES | GCN5L2 inh | BLM inh | RECQ1 inh | JMJD2E inh | APE1 inh | L3MBTL1 inh
CCc1cccc2cc(C(O)CNC(C)(C)C)oc12 (centres undefined) | 0.8% | 0.5% | 9.8% | . | 19.5% | .
O=C(CCCN1C(=O)/C(=C\c2cccs2)SC1=S)Nc1ccc(O)cc1C(=O)O | -14.8% | -1.5% | . | . | 49.4% | .
COc1ccccc1CCNC(=O)Cc1c(C)c2cc(Cl)c(O)cc2oc1=O | 31.6µM* | 2.7% | . | . | . | .
CO[C@H]1COC(=O)[C@H](C)NC(=O)C/C=C\[C@@H](C)[C@H](OC)COC(=O)[C@@H](OCc2ccccc2)/C=C\[C@@H]1C | . | 1.4%[12.4 µM] | -4.5%[11.5 µM] | . | 10.3%[12.4 µM] | .
N#Cc1nc(-c2ccccc2)oc1N1CCC(C(N)=O)CC1 | -3.8% | -1.3% | . | . | 43.1% | .
COc1ccc(/C=N/Nc2cc(C)nc3ccc(OC)cc23)c(OC)c1 | -12.9% | 25.1µM* | . | . | 26.7µM* | 2.5%
C=CCN1CCc2c(cc(O)c(O)c2Cl)C(c2ccccc2)C1 (centres undefined) | -7.4% | -4.8% | -13.2% | 12.6µM* | -3.8% | .
CC(C)(C)n1ncc2c(=O)n(Cc3cccc(C(F)(F)F)c3)cnc21 | . | . | . | . | -3.7% | .
O=C(Nc1ccc(C(=O)N2CCCCC2)cc1)c1ccc(Br)cc1 | -0.4% | -5.9% | -2.0% | -0.3% | -1.5% | 0.7%
O=C(CCC(=O)Nc1cccc(Cl)c1)N/N=C/c1cc([N+](=O)[O-])ccc1O | -30.2% | -7.1% | -14.5% | 17.8µM* | 8.3% | .
COc1cc(-c2oc3ccc(C)cc3c(=O)c2O)cc(OC)c1OC | -6.8% | -7.2% | . | . | . | .
NC(=S)NN=Cc1ccc(-c2ccc(S(=O)(=O)Nc3ncccn3)cc2)o1 | ? | . | . | . | -28.2% | 28.2µM*
CC1CCN(c2c([N+](=O)[O-])c(=O)n(-c3ccccc3)c3ccccc23)CC1 | 1.41µM* | -1.0% | i | 1.9% | 4.5% | -1.8%
CC(C)(C)n1ncc2c(=O)n(Cc3ccc(Cl)c(OC(F)(F)F)c3)cnc21 | . | . | . | . | -6.5% | .
Cc1noc(C)c1C(=O)N1CCC[C@@]2(CCN(C(c3ccccc3)c3ccccc3)C2)C1 | -13.4% | 2.7% | i | . | 25.3% | .
CC(C)(C)c1ccc(C(=O)Nc2ccc(C=C(C#N)C#N)cc2)cc1 | -6.3% | -4.2% | -12.6% | 11.2µM* | -3.9% | 3.4%
Cc1nc2ccccc2c(=O)n1/N=C/c1ccccc1O | -11.9% | -5.3% | -11.0% | 25.1µM* | 27.8% | 3.5%
CCCCCCNC(=O)N[C@H](C(=O)NCCC[C@H]1CN2C(=NC[C@H]2C)N1CCC(c1ccccc1)c1ccccc1)C(C)O (some centres undefined) | 7.94µM* | 0.7% | i | 20µM* | ? | .
FC(F)(F)c1ccccc1-c1nc(N2CCOCC2)c2ccccc2n1 | ? | -11.4% | -1.3% | . | 25.1µM* | .
Cc1ncc(CO)c(/C=N/N=C/c2ccccc2O)c1O | -5.3% | -1.0% | -4.2% | -12.7% | 5.4% | 16.3%
